Source: PubChem (National Center for Advancing Translational Sciences (NCATS))
Sampled rows, rich in hits. Any-hit rate of the full collection: about 8.1%.
ELG1 DNA repair: qHTS screen for small molecules that inhibit ELG1-dependent DNA repair in human embryonic kidney (HEK293T) cells expressing luciferase-tagged ELG1. HEK293T ELG1-luciferase reporter, luminescence, 16 h; DNA damage induced by 5-fluorouridine. Potency, µM (doses to about 46.1 µM), without a hit: top-dose activity change, negative = inhibition, hits mostly inhibitors. hit rate 2.3% among 330,000. AID 504467, 2011; also: % is scaled to controls: 0 for no effect and ±100 for the full control effect; nearly all actives have a fitted effect of over 55% in size
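Luminescence from the luciferase reporter, measured 30 min after ONE-Glo reagent at room temperature, was the read-out. Beforehand, 2,000 cells per well were exposed for 16 hr at 37 °C to 5-fluorouridine together with compound or vehicle.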
KB-V1 MDR tox: qHTS assay for MDR1-selective chemotherapeutics: Primary screen using the drug-selected MDR subline cells KB-V1; KB-V1 MDR cells viability, CellTiter-Glo, 72 h; hit rate 3.4% among 400,000; Potency, µM (highest dose often 46.1 µM), actives largely listed as cytotoxic; also: % is scaled to controls: 0 for no effect and ±100 for the full control effect; nearly all actives have a fitted effect of over 60% in size
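Drug-selected KB-V1 cells, grown in DMEM lacking phenol red with 10% FBS, receive compound titrations; after three days at 37 degrees C, surviving cell ATP is quantified by CellTiter-Glo luminescence and responses normalized and curve-fitted.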
SW480 rereplic: A quantitative high throughput screen for small molecules that induce DNA re-replication in SW480 colon adenocarcinoma cells. SW480 DNA re-replication, Hoechst DNA content imaging, 48 h. Potency, µM (highest dose often 46.1 µM), for inactives: at the highest dose re-replication activation, most hits filed as activators. hit rate 1.8% among 340,000; also: % of control where 0% means no effect; nearly all actives have a fitted effect of over 55% in size
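First, 250 cells per well were seeded. Next, compound or vehicle (23 nL) was pinned in, plates sat 48 hr at 37 C. Finally Hoechst was added for 40 min before fluorescence scanning.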
KB-3-1 tox: qHTS assay for MDR1-selective chemotherapeutics: Primary screen using the parental adenocarcinoma cell KB-3-1; KB-3-1 viability, CellTiter-Glo ATP luminescence, 72 h; Potency, µM (highest dose often 46.1 µM), hits mostly cytotoxic; hit rate 1.4% among 400,000; AID 1347075, 2019; also: % is scaled to controls: 0 for no effect and ±100 for the full control effect; nearly all actives have a fitted effect of over 60% in size
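KB-3-1 cells, DMEM (no phenol red) + 10% FBS; compound by pin transfer, 72 h, 37 °C. Readout: CellTiter-Glo luminescence after 10 min. Data normalized, curve-fitted.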
MCF10A rerep: A quantitative high throughput screen for small molecules that induce DNA re-replication in MCF 10a normal breast cells; Potency, µM (doses to about 46.1 µM), for the others: at the top dose activity, positive = re-replication, usual class: activators; MCF 10A DNA re-replication, Hoechst nuclear intensity, 48 h; hit rate 2.9% among 350,000; also: % of control where 0% means no effect; nearly all actives have a fitted effect of over 50% in size
* marks the source's active call; other numbers are inactive results; i = inactive; ? = inconclusive; / = no result given; ! = not confirmed by another sample; [ ] = remark or other dose. Calls follow the shape of the dose curve; as a rule, active = well fitted curve in the direction sought with a large enough effect; inconclusive = small, poorly fitted or top-dose-only effect, or another doubt; inactive = no such curve, though single readings can be large; an effect the other way counts as inactive or inconclusive. Potency is read from the fitted curve at half-maximal effect.

SMILES | ELG1 DNA repair | KB-V1 MDR tox | SW480 rereplic | KB-3-1 tox | MCF10A rerep
COc1ccc(CN(C)Cc2nc3scc(-c4ccccc4)c3c(=O)[nH]2)cc1OC | 16.4µM* | i | 72.5% | i | ?
O=C(CSc1ccccn1)Nc1nonc1[N+](=O)[O-] | ? | 10.3µM* | 2.5% | ? | 6.9%
Nc1cc(Br)cc2c1[nH]c(=O)c1ccccc12 | / | i | / | i | /
CCCC(=O)c1cc(F)c(N2CCN(C(=O)OCC)CC2)cc1C | -11.7% | ? | -10.3% | i | 14.6%
CCOc1ccccc1-c1cc(C(=O)N/N=C/c2ccc(O)c(OC)c2)c2ccccc2n1 | -10.4% | i | ? | ? | ?
O=S(=O)(Nc1nc2ccccc2nc1Cl)c1ccccc1 | -5.5% | i | 5.2% | i | 0.5%
COc1ccc(S(=O)(=O)N2CCCOC2CNC(=O)C(=O)NCCc2ccco2)cc1C (configuration not stated) | 1.2% | i | 18.4µM* | 6.51µM* | ?
Cc1ccc(-n2ncc3c(NCc4ccccc4)ncnc32)cc1C | / | ? | / | i | /
Cc1ccc2c(c1)c1ccc3c(c1n2C)C(=O)C=CC3=O | -25.8% | i | ? | 16.4µM* | ?
O=C(NCC1CCCO1)c1ccccc1NS(=O)(=O)c1cc([N+](=O)[O-])ccc1Cl (configuration not stated) | ? | 16.4µM* | 3.5% | ? | 6.0%
CCOc1ccc(NC(=O)Cn2c(CCC(=O)O)ccc2-c2ccc(C)cc2)cc1 | / | ? | / | i | /
COc1cc(C(=O)N/N=C/c2sccc2C)cc(OC)c1OC | 5.8% | ? | 1.16µM* | 0.651µM* | ?
CCN(C[C@H]1N[C@@](Cc2ccccc2)(C(=O)OC)[C@H]2C(=O)N(Cc3ccccc3)C(=O)[C@@H]12)C(=O)c1ccccc1 | 13.9% | i | 9.9% | i | -4.0%
O=C(COC(=O)c1cccc(S(=O)(=O)N2CCCC2)c1)Nc1ccc(Cl)cc1 | / | i | / | i | /
N=c1ccn(Cc2ccc(F)cc2)cc1 | ? | i | -4.3% | 5.8µM* | 13.2%
O=C(NCc1cccs1)c1nc2c(nnn2Cc2ccccc2Cl)c(=O)[nH]1 | 16.4µM* | 8.2µM* | ? | 5.8µM* | ?
COc1ccc(OC)c(S(=O)(=O)Nc2ccc(O)c3ccccc23)c1 | 10.3µM* | ? | ? | i | ?
COc1ccc(C)cc1NS(=O)(=O)c1cc2c3c(c1)CC(=O)N3CCC2 | / | i | / | i | /
N#Cc1cccc(Nc2c3c(nc4ccccc24)CCC3)c1 | ? | i | 0.8% | i | ?
Cc1ccc(NC(=O)c2ccc([N+](=O)[O-])s2)cc1S(=O)(=O)N1CCOCC1 | 6.51µM* | i | ? | 18.4µM* | 0.5%
CC1=NN(c2ccccc2)C(=O)/C1=C/N(C)C | 0.2% | i | 3.6% | i | -1.0%
COc1ccccc1NS(=O)(=O)c1ccc2oc(SC(C)C(=O)N3CCNC3=O)nc2c1 (configuration not stated) | 25.9µM* | i | -28.0% | i | 2.3%
N#Cc1c(-n2cccc2/C=N/O)sc2c1CCCC2 | -1.5% | 23.1µM* | 1.8% | i | 1.5%
CCN(CC(=O)Nc1ccc(NC(C)=O)cc1)C(=O)/C=C/c1cn(-c2ccccc2)nc1-c1cccs1 | ? | i | 5.1% | i | ?
O=C(Cc1ccc(Br)cc1)Nc1ncc([N+](=O)[O-])s1 | -5.1% | ? | 6.5% | 20.6µM* | ?
SMILES | ELG1 DNA repair | KB-V1 MDR tox | SW480 rereplic | KB-3-1 tox | MCF10A rerep
O=C(CN1CCOCC1)Nc1ncc(Cc2cccc3ccccc23)s1 | 1.0% | 13µM* | 21.9% | i | ?
C=CCN1C(=O)/C(=C2/Sc3ccc(OC)cc3N2C)SC1=Nc1cccc(O)c1 | ? | i | ? | i | 5.8µM*
CCN(CC)c1nc(OCCNC(=O)Nc2ccccc2)nc(N(CC)CC)n1 | 18.4µM* | ? | 18.9% | ? | ?
CCN1C(=O)C2(c3ccccc31)c1c(oc3ccccc3c1=O)C(=O)N2CCOC (configuration not stated) | / | i | / | i | /
Cc1ccc2c(c1)CCC2=O | / | i | / | i | /
Cc1cccc2c(=O)n3c(cc12)-c1[nH]c2ccccc2c1CC3 | / | i | ? | i | 20.6µM*
COc1ccc(OC)c(C2=NOC(C(=O)Nc3ccc4c(c3)OCCO4)C2)c1 (configuration not stated) | 5.7% | i | -1.6% | i | 3.1%
O=C(Nc1cc(S(=O)(=O)N2CCOCC2)ccc1N1CCOCC1)c1ccc([N+](=O)[O-])s1 | 20.6µM* | ? | ? | ? | ?
C=CCN1C(=O)c2ccccc2Sc2ccc(C(=O)N3CCN(C)CC3)cc21 | ? | 9.2µM* | -4.4% | i | -1.6%
COc1ccc(S(=O)(=O)/N=C2\C=C(Nc3ccc(O)cc3)C(=O)c3ccccc32)cc1 | 5.8µM* | 16.4µM* | 16.4µM* | 5.17µM* | 4.61µM*
COC(=O)C1=C(C)OC(N)=C(C#N)C1c1cc2cccc(C)c2nc1Cl (configuration not stated) | 16.5% | / | / | / | /
COC(=O)/C=C/C(=O)Nc1cccc(C(F)(F)F)c1 | -12.2% | i | ? | i | 23.1µM*
CSc1nc(N)nc(SCC(=O)Nc2ccc(Cl)cc2)c1C#N | -2.6% | i | -4.4% | ? | 0.5%
Cc1ccc2nc(-c3cccc(SC4CCCCC4)c3)c(NC3CCCCC3)n2c1 | ? | i | 22.0% | i | 10.7%
COc1ccccc1N1CCN(CC(O)c2c(C)[nH]c3ccccc23)CC1 (configuration not stated) | 2.8% | i | ? | i | 18.4µM*
COC(=O)c1ccccc1NC(=O)CSc1ccccc1 | 17.2% | i | -9.7% | i | -2.3%
Brc1ccc(-c2ccc(/C=N/Nc3nc4ccccc4[nH]3)o2)cc1 | ? | i | 5.8µM* | i | 11.6µM*
Cc1csc(=Nc2ccc(S(=O)(=O)N3CCOCC3)cc2)n1Cc1ccco1 | 14.6µM* | i | -9.9% | i | 11.9%
CN1CCN(C(=O)c2ccccc2N(Cc2ccccc2)S(=O)(=O)c2ccccc2)CC1 | -4.3% | i | 9.9% | i | 13.1%
